Screen size: about 360,000 compounds; about 7,300 (2%) were called active. The sample as a whole holds a higher share of actives than the screen did. Values without a mark were called inactive. No stated cut-off is given here; in the data, active means inhibition above about 50%; inactive means the rest.

Usually inhibition stands for the relative decrease from the control value, in per cent.

The assay can be described thus: blockers of TWEAK-induced Fn14 reporter activity – luciferase reporter cells, uHTS, primary screen (AID 1159606). Conditions: TWEAK-stimulated Fn14 reporter cells, luciferase luminescence, 8 h; at 10 µM; hits give high values. Background: In a reporter assay the amount or activity of a reporter protein is the signal.
Take `COC(=O)c1c(C)[nH]c(C(=O)/C=C/c2ccc(Cl)cc2)c1C`: the inhibition was -23.7%.

As for `CCCCCc1c(-c2ccc(OC)c(OC)c2)ncn1CCc1ccccc1OC`, the inhibition is 62.6% (active).

With `Cc1c(NC(=O)C(C)OC(=O)c2ccccc2O)c(=O)n(-c2ccccc2)n1C` (stereo not drawn), the inhibition was 2.88%.

As for `COc1cccc2cc(C(N)=O)/c(=N\NC(=O)c3ccccc3)oc12`, the inhibition is 91.4% (active).

For the compound `COc1ccc(Br)c2c1C(=O)CC2`, the inhibition was 22.5%.

In the case of `O=C1CCCCC1Sc1ccc(Cl)cc1[N+](=O)[O-]` (stereo not drawn), the inhibition was 5.84%.

On to `O=C(Nc1ccc(Cl)cc1)c1cc2nc(C3CC3)cc(C(F)(F)F)n2n1`, for which the inhibition is -7.24%.

For `O=C(Nc1cccc(S(=O)(=O)Nc2ccc(Cl)cc2)c1)c1ccc2c(c1)OCCO2`, the inhibition is 78.2% (active).

Consider `O=C1NC[C@H](CCCCN2CCN(CCc3ccccc3)C(=O)C2=O)N(CC2CCCCC2)C1=O`, for which the inhibition was -2.45%.

Turning to `COc1ccc(NC(C(=O)Nc2cccc(C(C)=O)c2)c2ccccc2)cc1` (stereo not drawn), the inhibition is -31.7%.

Consider `CSc1ccccc1NC(=O)COC(=O)CCCOc1ccc(C)cc1`, for which the inhibition was -5.19%.

Take `Cc1cc(C)cc(NC(=O)N2CCC(NC(=O)c3ccc(F)cc3)CC2)c1`: the inhibition was -39.6%.

`CC(=O)c1ccc(NC(=S)N(Cc2ccccc2)C(C)C2CC2)cc1` (stereo not drawn): the inhibition is 11.1%.

Consider `COC(=O)c1ccc2nc(-c3ccccc3)c(Cc3ccc(OC)cc3C)n2c1`, for which the inhibition is -3.6%.

As for `Cc1noc(C)c1S(=O)(=O)N1CCCC(C(=O)Nc2nccs2)C1` (stereo not drawn), the inhibition is 4.3%.

Take `Cc1csc(NC(=O)CSc2nc(=O)cc(N)n2-c2ccc(F)cc2)n1`: the inhibition is 27.6%.

As to `Cc1ccc2c(c1)NC(=O)[C@@]1(C)[C@@H](c3ccccc3)[C@H]3COc4ccc(Cl)cc4[C@@H]3N1C2=O`, the inhibition was 15.4%.

As for `C=CC1=C(C(=O)O)N2C(=O)[C@@H](NC(=O)/C(=N/OCC(=O)O)c3csc(N)n3)[C@H]2SC1`, the inhibition was 75.2% (active).

In the case of `CC1(C)CC(=O)C=C(c2ccc(COC(=O)c3cc(F)cc(F)c3)cc2)C1=O`, the inhibition is -6.91%.

As for `Clc1ccccc1Nc1nc(NCc2cccs2)nc2ccsc12`, the inhibition was 12.1%.

As to `O=C1NNC(c2ccccc2)=N/C1=C\c1ccc(Cl)cc1`, the inhibition is 16.8%.

`CC(C)(C)c1ccc(C(=O)NCC(=O)OCN2C(=O)c3ccccc3C2=O)cc1`: the inhibition is -8.88%.

Regarding `O=C(CSc1ccc([N+](=O)[O-])cn1)Nc1ccc(N2CCOCC2)c(Cl)c1`, the inhibition is -16.6%.

For `CC(=O)c1c(C)[nH]c(C(=O)COC(=O)c2cccs2)c1C`, the inhibition was -16.3%.

Take `FC(F)(F)Oc1ccc(-c2cn3cccnc3n2)cc1`: the inhibition is -15.1%.

On to `O=C(CCCCCn1c(=O)[nH]c2ccccc2c1=O)NCCc1c[nH]c2ccccc12`, for which the inhibition was 35%.

Regarding `Cc1cc(C(=O)COC(=O)CNC(=O)c2ccc(F)cc2)c(C)n1Cc1ccco1`, the inhibition was 71.8% (active).

As for `COc1ccc(NC(=O)CN2C(=O)NC(C)(c3ccccc3)C2=O)cn1` (stereo not drawn), the inhibition is -0.71%.

Consider `CCc1nc2cccnc2n1-c1ccc(C(=O)O)cc1`, for which the inhibition was 2.68%.

Regarding `Brc1ccccc1/C=N/Nc1nc2ccccc2o1`, the inhibition was -8.62%.

Regarding `Cc1cc(C(=O)COc2ccccc2Cl)c(C)n1C1CC1`, the inhibition was -10.6%.

In the case of `Cc1cccc(N2CCN(C(=O)COCc3cc(-c4ccc5c(c4)OCO5)on3)CC2)c1C`, the inhibition was -13.9%.

As to `COCCCNC(=O)Cc1ccc(-n2c(C)nc3cccnc32)cc1`, the inhibition is 84.3% (active).

In the case of `Cc1cccc(NC(=O)Cn2cc(C(=O)c3ccco3)c3ccccc32)c1`, the inhibition is -6.45%.

In the case of `CC(C)c1ccc(OCC(O)Cn2cnc3ccccc32)cc1` (stereo not drawn), the inhibition is -16.5%.

Take `CCOc1ccc(NC(=O)C2CCCN(C(=O)Nc3ccccc3)C2)cc1` (stereo not drawn): the inhibition was -2.21%.

As for `COc1cc(N2C(=O)CSC2=S)cc(OC)c1OC`, the inhibition was 58.5% (active).

For the compound `S=C(c1ccc(-c2ccccc2)o1)N1CCCCC1`, the inhibition was -8.48%.

Consider `O=C(Nc1ccc2c(c1)OCCO2)C1CCCC1`, for which the inhibition is 92.4% (active).

On to `Cc1ccc(-n2nc3cc(C)c(NC(=O)c4cccnc4)cc3n2)cc1`, for which the inhibition was 8.31%.

Turning to `COc1cc(/C=C/C(=O)OCC(=O)Nc2cccc(Oc3ccccc3)c2)ccc1O`, the inhibition was 14.2%.

Consider `COC(=O)[C@]12CCCCC=C1N(Cc1ccco1)C(=O)[C@H](CC(=O)NCCCCc1ccccc1)C2`, for which the inhibition was 16.9%.

Consider `C#CCNc1ccc(C(=O)OCC)cc1`, for which the inhibition is -3.49%.

For `COC(=O)C(C)N(C#N)c1nc(C)nc(C)n1` (stereo not drawn), the inhibition was -3.55%.

On to `Clc1ccc(-c2cccc3nccn23)cc1`, for which the inhibition was -3.21%.

On to `CC(C)COC(=O)n1c(=O)oc2ccc(S(=O)(=O)N3CCCCC3)cc21`, for which the inhibition was 19.6%.

As for `Cc1csc(=O)n1CCC(=O)OCC(=O)Nc1ccc(N2CCOCC2)cc1`, the inhibition is -8.76%.

On to `CCCCc1c(-c2ccc(Br)cc2)ncn1CCc1ccccc1OC`, for which the inhibition is 38.9%.

For `COc1ccc(Cc2nnc(SCC(=O)N(c3ccccc3)C(C)C)n(N)c2=O)cc1`, the inhibition is 4.78%.

On to `CC(=O)N1CCCc2cc(S(=O)(=O)N3CCCC(C(=O)N4CCN(c5cccc(Cl)c5)CC4)C3)ccc21` (stereo not drawn), for which the inhibition was 87.5% (active).

Regarding `NS(=O)(=O)c1ccc2nc(NC(=O)C3=COCCO3)sc2c1`, the inhibition is 24.4%.

As to `Cc1ccc2cc3cc(C(=O)N4CCCCCC4)oc3nc2c1`, the inhibition was 50.1% (active).

With `COc1ccc(/C=N/Nc2ncnc3sc4c(c23)CCCC4)cc1O`, the inhibition is 91.4% (active).

Take `Cc1cc(S(=O)(=O)N2CCOCC2)ccc1OCC(=O)Nc1cccc(C(F)(F)F)c1`: the inhibition is 21.1%.

Consider `CCc1ccccc1NC(=O)c1cc(-c2ccc3c(c2)OCO3)on1`, for which the inhibition is -6.05%.

Take `O=C1C(Sc2cccc(F)c2)=C[C@@]2(O)CC[C@@H](O)[C@]1(Sc1cccc(F)c1)[C@H]2O`: the inhibition is 31.5%.

As for `N#Cc1ccc(C(=O)Nc2nc(-c3cccs3)c(C(=O)C(F)(F)F)s2)cc1`, the inhibition is 58.4% (active).

On to `Cc1cc(Cl)ccc1-c1nc(NCCN(C)C)nc2ccsc12`, for which the inhibition is -11.1%.

Values taken from PubChem BioAssay AID1159606 (Sanford-Burnham Center for Chemical Genomics, 2016).
